Data on 16 compounds can be found in the supplement of paper PMC10037445.

In all, about 2,900 compounds were measured (“NF-kB SEAP reporter activity, fold change vs agonist alone”: median about 0.99, highest 2% from about 2.6 on). The list comes from a sample in which the highest values are over-represented; it also holds similar structures and randomly drawn compounds.

In assay [1] the test system is RAW-Dual. Put plainly: NF-kB SEAP reporter activity, fold change vs agonist alone; cytotoxicity flag (confluency mask): not cytotoxic; higher = enhanced NF-kB activity. The method, boiled down:
(§1)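 Cytotoxic wells were those whose IncuCyte confluency was below 70% of agonist controls in both mask sets. The cells were RAW-Dual macrophages at 50,000 cells/well in DMEM on 384-well plates, dosed with 50 nL of library stock by pin tool, stimulated with a PRR agonist 1 h later, and kept at 37 °C, 5% CO2 for 20 hours. IRF and NF-κB reporter activity, as fold change over agonist-alone wells, came from supernatant read by QuantiLuc luminescence and QuantiBlue absorbance, respectively.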

The subject of assay [2] is RAW-Dual. Nature of the assay: NF-kB SEAP reporter activity, fold change vs agonist alone; higher = enhanced NF-kB activity. The method, boiled down: as §1
Assay [3] concerns RAW-Dual. Put plainly: NF-kB SEAP reporter activity, fold change vs agonist alone; cytotoxicity flag (confluency mask): cytotoxic (confluency <70% of control); higher = enhanced NF-kB activity. A digest of the protocol: as §1
[4] abbreviates: agonist: ODN 1826 (TLR9) 0.5 ug/mL.
The mark [5] stands for this setting: agonist: Pam2CSK4 (TLR2/6) 0.1 ug/mL.
The mark [6] stands for this setting: agonist: Pam3CSK4 (TLR2/1) 0.1 ug/mL.
The mark [7] stands for this setting: library stock concentration (final ~1000-fold dilution): 10 mM, cytotoxicity flag (confluency mask): not cytotoxic, agonist: Imiquimod (TLR7) […].
[8] abbreviates: library stock concentration (final ~1000-fold dilution): 10 mM, cytotoxicity flag (confluency mask): not cytotoxic, agonist: MPLA (TLR4) […].
Where [9] appears, read: library stock concentration (final ~1000-fold dilution): 2 mM, cytotoxicity flag (confluency mask): not cytotoxic, agonist: Imiquimod (TLR7) […].
[10] abbreviates: library stock concentration (final ~1000-fold dilution): 2 mM, cytotoxicity flag (confluency mask): not cytotoxic, agonist: MPLA (TLR4) […].

As to `CCN(CC)CCCCC(NC(=O)C(CC(C)C)NC(=O)C(C)NC(=O)C(Cc1ccccc1)NC(=O)c1ccc(C(C)(C)C)cc1)C(=O)NC(CO)C(=O)OC` (stereo not drawn) (library stock concentration (final ~1000-fold dilution): 10 mM), the “NF-kB SEAP reporter activity” value in the assay on RAW-Dual [1] (agonist: LPS (TLR4) 0.1 ug/mL) worked out at 0.99; with RAW-Dual [1] (setting [4]), 0.888; with RAW-Dual [1] (setting [5]), 0.898; in the assay on RAW-Dual [1] (setting [6]), 1.1.
As for `COC(=O)C(CCSC)NC(=O)c1ccc(NCC(N)CS)cc1-c1ccccc1.Cl` (stereo not drawn), the “NF-kB SEAP reporter activity” value came out at 1.13 in the assay on RAW-Dual [2] (setting [7]) and 1.22 with RAW-Dual [2] (setting [8]).
As to `COC(=O)C(CCSC)NC(=O)c1ccc(NCC(N)CS)cc1-c1ccccc1.Cl` (stereo not drawn) (library stock concentration (final ~1000-fold dilution): 10 mM), the “NF-kB SEAP reporter activity” value worked out at 1.38 with RAW-Dual [1] (agonist: LPS (TLR4) 0.1 ug/mL), 1.56 with RAW-Dual [1] (setting [4]), 1.16 in the assay on RAW-Dual [1] (setting [5]) and 0.929 in the assay with RAW-Dual [1] (setting [6]).
For the compound `COC(=O)C(CC(C)C)NC(=O)c1ccc(NCC(N)CS)cc1-c1cccc2ccccc12.O=C(O)C(F)(F)F` (stereo not drawn) (library stock concentration (final ~1000-fold dilution): 10 mM), the “NF-kB SEAP reporter activity” value was determined as 3.82 in the assay with RAW-Dual [1] (agonist: LPS (TLR4) 0.1 ug/mL), 2.38 with RAW-Dual [1] (setting [4]), 1.5 in the assay with RAW-Dual [1] (setting [5]) and 2.19 in the assay with RAW-Dual [1] (setting [6]).
For `COC(=O)C(CC(C)C)NC(=O)c1ccc(NCC(N)CS)cc1-c1cccc2ccccc12.O=C(O)C(F)(F)F` (stereo not drawn), the “NF-kB SEAP reporter activity” value stood at 1.25 in the assay on RAW-Dual [2] (setting [7]) and 2.31 in the assay with RAW-Dual [2] (setting [8]).
`CCN(CC)CCCCC(NC(=O)C(CC(C)C)NC(=O)C(C)NC(=O)C(Cc1ccccc1)NC(=O)c1ccc(C(C)(C)C)cc1)C(=O)NC(CO)C(=O)OC` (stereo not drawn): the “NF-kB SEAP reporter activity” value with RAW-Dual [2] (setting [7]) was 1.08; with RAW-Dual [2] (setting [8]), 0.945.
For `C=C(C)C1CCC2(C(=O)OC3OC(COC4OC(CO)C(OC5OC(C)C(O)C(O)C5O)C(O)C4O)C(O)C(O)C3O)CCC3(C)C(CCC4C5(C)CCC(OC6OCC(O)C(O)C6OC6OC(C)C(O)C(O)C6O)C(C)(CO)C5CCC43C)C12` (stereo not drawn) (library stock concentration (final ~1000-fold dilution): 2 mM), the “NF-kB SEAP reporter activity” value stood at 1 in the assay with RAW-Dual [1] (agonist: LPS (TLR4) 0.1 ug/mL), 1.09 in the assay with RAW-Dual [1] (setting [4]), 1.17 in the assay with RAW-Dual [1] (setting [5]) and 1.16 with RAW-Dual [1] (setting [6]).
As to `C=C(C)C1CCC2(C(=O)OC3OC(COC4OC(CO)C(OC5OC(C)C(O)C(O)C5O)C(O)C4O)C(O)C(O)C3O)CCC3(C)C(CCC4C5(C)CCC(OC6OCC(O)C(O)C6OC6OC(C)C(O)C(O)C6O)C(C)(CO)C5CCC43C)C12` (stereo not drawn), the figures for the “NF-kB SEAP reporter activity” value in the assay on RAW-Dual [2] (setting [9]) and in the assay with RAW-Dual [2] (setting [10]) were 0.946 and 1.07, respectively.
In the case of `Cn1cc(-c2cnn3c(N)c(Br)c(C4CCCNC4)nc23)cn1` (stereo not drawn) (library stock concentration (final ~1000-fold dilution): 2 mM), the “NF-kB SEAP reporter activity” value stood at 1.31 in the assay with RAW-Dual [1] (agonist: LPS (TLR4) 0.1 ug/mL), 1.04 in the assay with RAW-Dual [1] (setting [4]), 1.04 with RAW-Dual [1] (setting [5]) and 1.19 with RAW-Dual [1] (setting [6]).
As for `Cn1cc(-c2cnn3c(N)c(Br)c(C4CCCNC4)nc23)cn1` (stereo not drawn), the “NF-kB SEAP reporter activity” value was determined as 1.09 in the assay with RAW-Dual [2] (setting [9]) and 1.35 with RAW-Dual [2] (setting [10]).
Turning to `Nc1ccn(C2CCC(CO)O2)c(=O)n1` (stereo not drawn), the “NF-kB SEAP reporter activity” value in the assay on RAW-Dual [2] (setting [7]) was 0.994; in the assay on RAW-Dual [2] (setting [8]), 0.981.
Consider `Nc1ccn(C2CCC(CO)O2)c(=O)n1` (stereo not drawn) (library stock concentration (final ~1000-fold dilution): 10 mM), for which the “NF-kB SEAP reporter activity” value turned out to be 0.913 in the assay with RAW-Dual [1] (agonist: LPS (TLR4) 0.1 ug/mL), 1 in the assay with RAW-Dual [1] (setting [4]), 0.95 in the assay with RAW-Dual [1] (setting [5]) and 1.15 with RAW-Dual [1] (setting [6]).
`Cn1cc(-c2ccc(S(=O)(=O)n3ccc(/C=C/C(=O)Nc4ccccc4N)c3)cc2)cn1` (library stock concentration (final ~1000-fold dilution): 10 mM): the “NF-kB SEAP reporter activity” value amounted to 4.11 with RAW-Dual [3] (agonist: LPS (TLR4) 0.1 ug/mL), 3.13 with RAW-Dual [3] (setting [4]), 1.14 in the assay with RAW-Dual [3] (setting [5]) and 2.27 in the assay with RAW-Dual [3] (setting [6]).
Take `Nc1cc(F)ccc1NC(=O)/C=C/c1cnn(C/C=C/c2ccccc2)c1`: the “NF-kB SEAP reporter activity” value with RAW-Dual [2] (setting [7]) turned out to be 1.14; in the assay with RAW-Dual [2] (setting [8]) it was 1.2.
Turning to `Nc1cc(F)ccc1NC(=O)/C=C/c1cnn(C/C=C/c2ccccc2)c1` (library stock concentration (final ~1000-fold dilution): 10 mM), the “NF-kB SEAP reporter activity” value in the assay on RAW-Dual [1] (agonist: LPS (TLR4) 0.1 ug/mL) is 0.995; in the assay on RAW-Dual [1] (setting [4]) it was 1.12; in the assay on RAW-Dual [1] (setting [5]), 0.405; in the assay on RAW-Dual [1] (setting [6]), 0.419.
For `Cn1cc(-c2ccc(S(=O)(=O)n3ccc(/C=C/C(=O)Nc4ccccc4N)c3)cc2)cn1`, the “NF-kB SEAP reporter activity” value in the assay with RAW-Dual [2] (library stock concentration (final ~1000-fold dilution): 10 mM, cytotoxicity flag (confluency mask): cytotoxic (confluency <70% of control), agonist: Imiquimod (TLR7) […]) turned out to be 1.68; with RAW-Dual [2] (library stock concentration (final ~1000-fold dilution): 10 mM, cytotoxicity flag (confluency mask): cytotoxic (confluency <70% of control), agonist: MPLA (TLR4) […]), 2.37.
